According to the supplement of paper PMC4709259:
Structures can show the parent of a compound that is named as a salt. ± gives the standard deviation.

Tested on: Jurkat
Assay: mean cell size (FSC-A) relative to DMSO control (fraction of control); higher = larger cells
Details: 48 h
In short: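 Jurkat cells seeded at 600 cells/µl were incubated 1 h, then exposed for 48h to the Enzo Screen-Well FDA Approved Drug Library v2.0 at 25µM in 0.9% (v/v) final DMSO. Drugs that cut counts below 20% of controls were diluted 10-fold and retested, down to 25nM. Cell count and mean cell size (forward scatter area) were read on an Accuri C6 flow cytometer, relative to solvent-only controls. Plates held 6-12 controls; values are means of 3 biological replicates.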

SMILES	mean cell size
CNC[C@H](O)c1ccc(O)c(O)c1 [Epinephrine (L-(-)-Epinephrine-(+)-Bitartrate)] (concentration: 25 µM)	0.959 ± 0.053
CC(C)NCC(O)c1cc(O)cc(O)c1 (configuration not stated) [Metaproterenol Hemisulfate (Orciprenaline)] (concentration: 25 µM)	1.1 ± 0.033
CCOC(=O)[C@H](CCc1ccccc1)N[C@@H](C)C(=O)N1CCC[C@H]1C(=O)O [Enalapril] (concentration: 25 µM)	1.01 ± 0.029
CCn1cc(C(=O)O)c(=O)c2cc(F)c(N3CCNCC3)cc21 [Norfloxacin] (concentration: 25 µM)	0.9213 ± 0.0047
C#C[C@]1(O)CC[C@H]2[C@@H]3CCC4=Cc5oncc5C[C@]4(C)[C@H]3CC[C@@]21C [Danazol] (concentration: 25 µM)	0.995 ± 0.026
NCCCC(O)(P(=O)(O)O)P(=O)(O)O [Alendronate·Na Trihydrate] (concentration: 25 µM)	0.927 ± 0.043
COCCc1ccc(OCC(O)CNC(C)C)cc1 (configuration not stated) [Metoprolol Tartrate] (concentration: 25 µM)	0.935 ± 0.026
